The target in assay [1] is Cytochrome P450 2D6 (Homo sapiens) (UniProt P10635). Description: Cytochrome P450 Family 2 Subfamily D Member 6 (CYP2D6) small molecule antagonists: luciferase reporter qHTS assay (AID 1671196). Also: nearly all actives have a fitted effect of over 50% in size. Also: potency is read from the fitted curve at half-maximal effect. The procedure, abridged:
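CYP2D6 activity was followed as luminescence from its luciferin product after a 1 h NADPH-driven reaction at room temperature. Enzyme-substrate mix and compound were pre-incubated for 10 min, and the signal was read 20 min after adding detection reagent.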
In general terms: A reporter such as luciferase makes a cellular process visible.

The target of assay [2] is Cytochrome P450 2C19 (Homo sapiens) (UniProt P33261). Nature of the assay: Cytochrome P450 Family 2 Subfamily C Member 19 (CYP2C19) small molecule antagonists: luciferase reporter qHTS assay (AID 1671197). Also: nearly all actives have a fitted effect of over 65% in size. Also: potency is read from the fitted curve at half-maximal effect. The method, boiled down: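 Relative luminescence units recorded 20 min after the detection reagent stopped a 1 h, 37C CYP2C19 reaction on proluciferin substrate, which was started by NADPH regeneration following 10 min room-temperature compound preincubation; ketoconazole positive control.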
Sequence of Cytochrome P450 2C19 (Homo sapiens) (P33261 whole entry, looked up): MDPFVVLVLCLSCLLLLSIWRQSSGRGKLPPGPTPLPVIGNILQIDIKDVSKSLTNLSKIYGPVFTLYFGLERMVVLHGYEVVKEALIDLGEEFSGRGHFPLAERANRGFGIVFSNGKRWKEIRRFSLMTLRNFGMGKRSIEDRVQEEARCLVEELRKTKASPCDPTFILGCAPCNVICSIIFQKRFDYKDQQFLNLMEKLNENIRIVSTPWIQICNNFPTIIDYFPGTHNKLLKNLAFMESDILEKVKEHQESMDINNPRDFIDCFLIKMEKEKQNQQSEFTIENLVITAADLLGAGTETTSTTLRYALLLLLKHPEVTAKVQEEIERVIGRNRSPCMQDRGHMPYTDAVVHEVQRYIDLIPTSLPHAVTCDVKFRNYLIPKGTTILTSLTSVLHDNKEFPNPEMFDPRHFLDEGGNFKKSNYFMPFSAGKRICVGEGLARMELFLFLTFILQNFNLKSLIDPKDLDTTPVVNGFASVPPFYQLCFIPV

Assay [3] deals with Cytochrome P450 2C9 (Homo sapiens) (UniProt P11712). Nature of the assay: Cytochrome P450 Family 2 Subfamily C Member 9 (CYP2C9) small molecule antagonists: luciferase reporter qHTS assay (AID 1671198). Also: nearly all actives have a fitted effect of over 50% in size. Also: potency is read from the fitted curve at half-maximal effect. The procedure, abridged:
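P450-Glo proluciferin substrate with CYP2C9 enzyme; 10 min RT preincubation, then NADPH regeneration 1 h at 37C; luciferin detection reagent 20 min RT, luminescence in relative luminescence units.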

Assay [4] deals with Cytochrome P450 1A2 (Homo sapiens) (UniProt P05177). Nature of the assay: Cytochrome P450 Family 1 Subfamily A Member 2 (CYP1A2) small molecule antagonists: luciferase reporter qHTS assay (AID 1671199). Also: nearly all actives have a fitted effect of over 50% in size. Also: potency is read from the fitted curve at half-maximal effect. The method, boiled down:
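Luminescence from luciferin formed by CYP1A2 from a proluciferin substrate, read 20 min after detection reagent. Compound was pre-incubated 10 min with enzyme-substrate, and reaction started with NADPH regeneration solution for 1 h at room temperature; furafylline control.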

In assay [5] the target is Voltage-gated inwardly rectifying potassium channel KCNH2 (Homo sapiens) (UniProt Q12809). Description: Human Ether-a-go-go-Related Gene (hERG) channel small molecule antagonists: fluorescence cell-based qHTS assay (AID 1671200).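 Also: hERG-expressing U2OS cells given a thallium stimulus after FluxOR II dye loading; series mostly up to about 77 µM; nearly all actives have a fitted effect of over 50% in size.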 The method, boiled down:
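U2OS cells expressing the channel were plated at 1000 cells/well, incubated overnight at 37 C, then loaded with FluxOR II thallium-sensitive dye for 1 h at room temperature in the dark, with a further 10 min at room temperature before stimulation.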
For orientation: Block of hERG is tested as a sign of cardiac risk.

The target of assay [6] is Cytochrome P450 3A4 (Homo sapiens) (UniProt P08684). Description: Cytochrome P450 Family 3 Subfamily A Member 4 (CYP3A4) small molecule antagonists: luciferase reporter qHTS assay (AID 1671201). Also: nearly all actives have a fitted effect of over 50% in size. Also: potency is read from the fitted curve at half-maximal effect. The procedure, abridged: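 P450-Glo CYP3A4 system with proluciferin substrate; compounds preincubated 10 min RT with enzyme-substrate mix, then NADPH regeneration added for 1 h RT. Detection reagent 20 min, luminescence read as relative luminescence units.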
Sequence of Cytochrome P450 3A4 (Homo sapiens) (P08684 whole entry, looked up): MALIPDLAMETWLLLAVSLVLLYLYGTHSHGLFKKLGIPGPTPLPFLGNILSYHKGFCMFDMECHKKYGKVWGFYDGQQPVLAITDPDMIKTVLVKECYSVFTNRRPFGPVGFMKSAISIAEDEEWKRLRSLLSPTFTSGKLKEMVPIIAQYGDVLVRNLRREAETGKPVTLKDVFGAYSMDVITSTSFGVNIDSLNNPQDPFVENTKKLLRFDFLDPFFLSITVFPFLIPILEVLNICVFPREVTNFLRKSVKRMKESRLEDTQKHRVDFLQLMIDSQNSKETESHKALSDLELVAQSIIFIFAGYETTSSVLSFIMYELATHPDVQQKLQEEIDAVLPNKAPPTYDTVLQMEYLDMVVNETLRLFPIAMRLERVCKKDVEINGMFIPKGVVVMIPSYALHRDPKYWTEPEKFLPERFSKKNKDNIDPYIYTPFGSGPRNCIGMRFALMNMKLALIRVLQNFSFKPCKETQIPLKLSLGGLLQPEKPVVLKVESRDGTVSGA

Molecules are shown by their SMILES. “And” between values parts separate entries of the source, which are not always exact repeats. Identical values can stand only once. Results filed as inconclusive are left out. The source holds several records for some structures; these can differ, active in one and inactive in another. The source made the active and inactive calls. Calls follow the shape of the dose curve; as a rule, active = well fitted curve in the direction sought with a large enough effect in the repeat runs; inconclusive = weak or mixed curves; inactive = no such curve, though single readings can be large; an effect the other way counts as inactive or inconclusive.

Sequence of Cytochrome P450 2D6 (Homo sapiens) (P10635 whole entry, looked up): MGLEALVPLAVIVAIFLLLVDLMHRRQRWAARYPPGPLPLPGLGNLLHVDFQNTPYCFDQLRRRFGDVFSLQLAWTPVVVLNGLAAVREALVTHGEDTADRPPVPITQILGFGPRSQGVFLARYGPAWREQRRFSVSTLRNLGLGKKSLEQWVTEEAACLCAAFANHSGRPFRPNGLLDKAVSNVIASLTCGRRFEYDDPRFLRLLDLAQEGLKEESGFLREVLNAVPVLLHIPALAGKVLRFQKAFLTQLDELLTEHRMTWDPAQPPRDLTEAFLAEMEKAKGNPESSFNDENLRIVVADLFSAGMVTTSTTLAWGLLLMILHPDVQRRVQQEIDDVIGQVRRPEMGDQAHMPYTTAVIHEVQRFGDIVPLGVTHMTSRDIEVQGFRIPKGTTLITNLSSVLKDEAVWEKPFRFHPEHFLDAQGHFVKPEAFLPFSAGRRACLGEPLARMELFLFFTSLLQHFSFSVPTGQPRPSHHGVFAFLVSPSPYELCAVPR
Sequence of Cytochrome P450 2C9 (Homo sapiens) (P11712 whole entry, looked up): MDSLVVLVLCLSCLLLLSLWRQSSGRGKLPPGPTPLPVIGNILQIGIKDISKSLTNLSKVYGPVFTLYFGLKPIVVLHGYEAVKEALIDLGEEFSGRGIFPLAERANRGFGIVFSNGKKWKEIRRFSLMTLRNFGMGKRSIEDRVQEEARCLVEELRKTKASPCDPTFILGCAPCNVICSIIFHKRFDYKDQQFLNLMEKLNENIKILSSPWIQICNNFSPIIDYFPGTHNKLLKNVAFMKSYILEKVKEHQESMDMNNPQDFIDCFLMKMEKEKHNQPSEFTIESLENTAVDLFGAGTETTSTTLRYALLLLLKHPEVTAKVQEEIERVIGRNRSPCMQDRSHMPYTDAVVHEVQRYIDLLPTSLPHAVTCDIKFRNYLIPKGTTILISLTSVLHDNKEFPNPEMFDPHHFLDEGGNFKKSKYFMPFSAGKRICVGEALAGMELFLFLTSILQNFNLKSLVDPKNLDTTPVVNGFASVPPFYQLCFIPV
Sequence of Cytochrome P450 1A2 (Homo sapiens) (P05177 whole entry, looked up): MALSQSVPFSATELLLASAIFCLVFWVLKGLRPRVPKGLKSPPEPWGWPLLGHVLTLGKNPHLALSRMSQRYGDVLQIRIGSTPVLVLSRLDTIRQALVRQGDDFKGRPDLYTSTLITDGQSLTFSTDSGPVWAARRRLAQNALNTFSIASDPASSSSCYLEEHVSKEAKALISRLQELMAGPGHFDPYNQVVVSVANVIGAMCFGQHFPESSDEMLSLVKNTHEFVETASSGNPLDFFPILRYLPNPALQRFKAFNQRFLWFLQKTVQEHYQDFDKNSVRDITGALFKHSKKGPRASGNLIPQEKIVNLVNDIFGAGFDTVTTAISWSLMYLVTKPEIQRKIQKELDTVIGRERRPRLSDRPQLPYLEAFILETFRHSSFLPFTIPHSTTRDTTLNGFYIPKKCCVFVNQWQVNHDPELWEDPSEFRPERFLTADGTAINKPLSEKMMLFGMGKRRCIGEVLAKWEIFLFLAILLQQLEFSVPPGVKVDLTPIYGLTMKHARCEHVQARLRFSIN
Sequence of Voltage-gated inwardly rectifying potassium channel KCNH2 (Homo sapiens) (Q12809 whole entry, looked up): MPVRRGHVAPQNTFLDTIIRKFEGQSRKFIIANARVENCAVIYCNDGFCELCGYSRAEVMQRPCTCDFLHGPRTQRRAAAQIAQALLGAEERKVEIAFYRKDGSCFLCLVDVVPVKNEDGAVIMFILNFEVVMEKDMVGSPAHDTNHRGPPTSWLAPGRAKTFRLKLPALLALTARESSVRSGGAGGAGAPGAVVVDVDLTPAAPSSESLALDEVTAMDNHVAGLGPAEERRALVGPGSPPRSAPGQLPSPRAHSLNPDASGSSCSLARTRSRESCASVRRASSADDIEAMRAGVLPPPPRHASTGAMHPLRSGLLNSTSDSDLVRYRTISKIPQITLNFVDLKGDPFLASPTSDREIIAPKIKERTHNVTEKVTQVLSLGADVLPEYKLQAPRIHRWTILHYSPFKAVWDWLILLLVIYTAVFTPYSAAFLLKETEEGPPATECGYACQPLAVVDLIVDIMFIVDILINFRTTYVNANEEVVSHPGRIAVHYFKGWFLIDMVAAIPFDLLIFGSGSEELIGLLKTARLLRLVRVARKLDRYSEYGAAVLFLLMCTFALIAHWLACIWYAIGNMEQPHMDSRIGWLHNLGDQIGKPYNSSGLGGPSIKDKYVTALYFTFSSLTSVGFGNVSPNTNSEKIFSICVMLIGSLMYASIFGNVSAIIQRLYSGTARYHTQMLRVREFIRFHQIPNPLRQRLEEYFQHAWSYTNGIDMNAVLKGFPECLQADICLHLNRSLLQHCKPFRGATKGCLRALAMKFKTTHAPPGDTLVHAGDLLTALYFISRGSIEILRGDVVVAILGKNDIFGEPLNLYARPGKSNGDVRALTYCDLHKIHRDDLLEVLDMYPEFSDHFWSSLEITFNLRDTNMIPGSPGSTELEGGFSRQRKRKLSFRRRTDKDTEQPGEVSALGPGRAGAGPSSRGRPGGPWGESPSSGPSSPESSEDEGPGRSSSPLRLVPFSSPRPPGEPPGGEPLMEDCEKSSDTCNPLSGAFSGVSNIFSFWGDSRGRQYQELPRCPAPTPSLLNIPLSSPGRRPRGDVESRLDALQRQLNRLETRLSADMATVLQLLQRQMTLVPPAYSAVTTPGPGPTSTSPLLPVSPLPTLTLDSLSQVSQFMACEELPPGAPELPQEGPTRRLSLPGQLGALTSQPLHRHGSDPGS

On to `NCCNc1cccc2ccccc12`, for which the Potency in assay [1] is 5.02 µM (active) and 9.79 µM (active) and 12.3 µM (active); in assay [2], 31.7 µM (active) and 21.9 µM (active) and 12.3 µM (active); in assay [3], 20 µM (active) and 31 µM (active) and 27.5 µM (active); in assay [4], 632 nM (active) and 778 nM (active) and 723 nM (active); in assay [6] it was 31.7 µM (active) and inactive. Further, the Potency entry in assay [5] is “inactive”.

`Cc1cnc(NC(=O)C2=C(O)c3ccccc3S(=O)(=O)N2C)s1`: the Potency entry in assay [1], in assay [2], in assay [4] and in assay [5] was “inactive” each time. The Potency in assay [3] was 7.98 µM (active) and 11.2 µM (active) and 12.3 µM (active).

Turning to `NC(=O)N1c2ccccc2C=Cc2ccccc21`, the Potency in assay [1] is 1.99 µM (active) and inactive; in assay [2], 70.6 µM (active) and inactive. Also, the Potency entry in assay [3], in assay [4] and in assay [5] was “inactive” in each case.

Take `OCCCc1ccccc1`: the Potency in assay [2] was 31.7 µM (active) and inactive; in assay [4], 35.6 µM (active). The Potency result in assay [3] and in assay [5] was “inactive” each time.

Turning to `CC1=NN(c2ccccc2)C(=O)C1`, the Potency in assay [1] was 31.9 µM (active) and inactive; in assay [2], 71.4 µM (active) and inactive; in assay [3], 11.3 µM (active) and 11.2 µM (active) and 17.4 µM (active). The Potency result in assay [5] and in assay [6] was “inactive” throughout.

For `Cc1c(N(C)C)c(=O)n(-c2ccccc2)n1C`, the Potency in assay [2] is 32.2 µM (active) and inactive; in assay [4], 25.6 µM (active). Besides, the Potency entry in assay [3] and in assay [5] was “inactive” throughout.

Turning to `CC(C)CC(C)CC(O)CC(C)C` (centres undefined), the Potency result in assay [2], in assay [3], in assay [4] and in assay [5] was “inactive” each time.

Turning to `CC(=O)CCC(C)C`, the Potency entry in assay [1], in assay [2], in assay [3], in assay [5] and in assay [6] was “inactive” throughout.

For `Cc1ccc(O)c(-n2nc3ccccc3n2)c1`, the Potency in assay [2] is 7.05 µM (active) and 10 µM (active); in assay [3], 8.87 µM (active) and 7.1 µM (active) and 8.71 µM (active); in assay [4], 2.23 µM (active) and 1.42 µM (active) and 2.57 µM (active). In addition, the Potency entry in assay [5] is “inactive”.

Take `c1ccc2[nH]c(-c3cscn3)nc2c1`: the Potency in assay [2] was 35.8 µM (active) and 71 µM (active) and 34.7 µM (active); in assay [4], 5.06 µM (active) and 2.83 µM (active) and 2.45 µM (active). The Potency entry in assay [3] and in assay [5] was “inactive” in each case.

In the case of `O=C(OCc1ccccc1)c1ccccc1`, the Potency in assay [2] is 31.8 µM (active) and 39.9 µM (active) and 17.4 µM (active); in assay [3], 40 µM (active) and 63.3 µM (active); in assay [4], 31.8 µM (active) and 35.6 µM (active) and 13.8 µM (active). For the same compound, the Potency entry in assay [5] was “inactive”.

In the case of `COc1cc2c(c(OC)c1OC)-c1ccc(OC)c(=O)cc1[C@@H](NC(C)=O)CC2`, the Potency entry in assay [1], in assay [2], in assay [3] and in assay [5] was “inactive” each time.

With `NC(N)=NC(N)=NCCc1ccccc1`, the Potency in assay [1] is 5 µM (active) and 10 µM (active) and 8.71 µM (active). The Potency entry in assay [2] and in assay [5] was “inactive” each time.

As for `OC[C@@H](O)[C@@H](O)[C@H](O)[C@H](O)CO`, the Potency result in assay [2], in assay [4] and in assay [5] was “inactive” throughout. For the same compound, the Potency entry in assay [3] is “inactive and 89.4 µM (active)”.

In the case of `Cc1c(N(C)CS(=O)(=O)O)c(=O)n(-c2ccccc2)n1C`, the Potency result in assay [1] and in assay [5] was “inactive” throughout.

Take `COCC(C)N` (centres undefined): the Potency result in assay [2], in assay [3] and in assay [5] was “inactive” each time. Further, in assay [4], the Potency is 44.8 µM (active).

As for `COC1=CC(=O)C[C@@H](C)[C@]12Oc1c(Cl)c(OC)cc(OC)c1C2=O`, the Potency is 70.4 µM (active) and inactive in assay [2]; 44.8 µM (active) and inactive in assay [3]. Moreover, the Potency entry in assay [4] and in assay [5] was “inactive” throughout.

As to `COC(=O)C1CCC(C(=O)OC)CC1` (centres undefined), the Potency result in assay [2], in assay [3], in assay [4] and in assay [5] was “inactive” in each case.

As to `C/C=C/c1ccc(O)c(OC)c1`, the Potency in assay [2] was 7.96 µM (active) and 39.9 µM (active) and 8.71 µM (active); in assay [3], 2.83 µM (active) and 20 µM (active) and 13.8 µM (active); in assay [4] it was 20 µM (active) and 22.4 µM (active) and 11.5 µM (active). For the same compound, the Potency result in assay [5] is “inactive”.

Turning to `O=C(O)CCCCC1CCSS1` (centres undefined), the Potency in assay [2] is 49.6 µM (active) and inactive. For the same compound, the Potency entry in assay [3], in assay [4] and in assay [5] was “inactive” in each case.

Regarding `C=C(C)C(N)=O`, the Potency result in assay [1], in assay [2], in assay [4], in assay [5] and in assay [6] was “inactive” each time.

`O=c1cc[nH]c(=O)[nH]1`: the Potency entry in assay [1], in assay [2], in assay [3], in assay [4], in assay [5] and in assay [6] was “inactive” in each case.

(Values after PubChem BioAssay (Tox21).)
